The values below come from PubChem BioAssay (NCI).

SMILES strings stand for the structures. This is part of a sample that, as a whole, favours compounds with a hit. Of some 83,000 tested, about 20% had one in any assay.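 Single-concentration screen, 48 h exposure, 96-well plates. Endpoint: percent growth. Below 10 = active.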 Activity calls are given as the source filed them.

The test system of this assay is HL-60(TB) leukemia. In words: NCI-60 one-dose screen, 48 h (100 = growth as untreated, 0 = no growth, -100 = all killed). As to conditions: 10 µM unless noted.
As to `CC/C=C\C[C@H]1C/C=C2/C(=O)C(Cl)=C[C@@H]2C/C=C\CCCC(=O)O1`, the growth is -6.91% (active).
`c1ccc(-c2cn3ccnc3c(-c3ccc4c(c3)ncn4C3CCCCC3)n2)cc1`: the growth was 80.7% (inactive).
Regarding `O=C(NS(=O)(=O)c1ccccc1)n1cc(-c2ccncc2)c(-c2cc(O)cc(Cl)c2)n1`, the growth was 103% (inactive).
As for `Cc1nnc2c3nnc(-c4ccc(Cl)cc4)n3c3ccccc3n12`, the growth is 101% (inactive).
